Results filed as inconclusive are left out. Entries that show only a call come without a potency. Calls of active or inactive are those of the source. The call rests on the fitted dose curve; in most records, active means well fitted inhibition curve with a large enough effect; inconclusive means small, poorly fitted or top-dose-only effect; inactive means flat fitted curve, though single readings scatter.

For this test, the system named is Zika virus NS2B-NS3 protease. Kind of test: Primary screen GU AMC qHTS for Zika virus inhibitors (AID 1347154). Further: nearly all actives have a fitted effect of over 70% in size. The settings on record: Zika NS2B-NS3 unlinked protease, AMC fluorogenic substrate; series mostly up to 54.1 µM. The essentials: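 Fluorogenic AMC-substrate cleavage by noncovalent NS2B-NS3 protease complex (25 nM, pH 8.0 Tris buffer with Tween 20) followed for 15 minutes at room temperature (~20% conversion). Percent inhibition from ex340/em450 signal change, fitted by 4-parameter Hill equation.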
Regarding `O=C1CSC(=O)N1C(CCc1ccncc1)COc1ccc(-c2cccc([N+](=O)[O-])c2)cc1` (centres undefined), the Potency result was “inactive”.

In the case of `Cc1cc(O)c2c(c1)C(=O)c1cccc(O)c1C2=O`, the Potency entry is “inactive”.

As for `COc1cc2c(Nc3ccc(Cl)c(Cl)c3F)ncnc2cc1OCC1C[C@@H]2CN(C)C[C@H]2C1`, the Potency result was “inactive”.

In the case of `COC(=O)C=CC(=O)OC`, the Potency result is “inactive”.

As to `COC(=O)[C@H](CCCN=C(N)N)NS(=O)(=O)c1ccc(C)cc1`, the Potency entry was “inactive”.

Consider `O=C1NC(O)CCN1[C@@H]1O[C@H](CO)[C@H](O)[C@H]1O` (some centres undefined), for which the Potency entry was “inactive”.

For the compound `O=C(CCCCCCC(=O)Nc1cccnc1)NO`, the Potency entry is “inactive”.

In the case of `CC(C)C[C@H](NC(=O)CNC(=O)c1cc(Cl)ccc1Cl)B1OC(=O)CC(CC(=O)O)(C(=O)O)O1` (some centres undefined), the Potency entry was “inactive”.

For `COc1cc2ncnc(Nc3cccc(Br)c3)c2cc1OC`, the Potency entry is “inactive”.

As to `C=CC(=O)N1CCc2ccc(-n3c(=O)ccc4cnc5ccc(-c6cnn(C)c6)cc5c43)cc21`, the Potency entry was “inactive”.

In the case of `C[C@]12CCC(=O)C=C1[C@@H]1CC1[C@H]1[C@H]3[C@@H]4C[C@H]4[C@@]4(CCC(=O)O4)[C@@]3(C)CC[C@H]12` (some centres undefined), the Potency entry was “inactive”.

`NC[C@H]1O[C@H](O[C@H]2[C@@H](O)[C@@H](O[C@H]3O[C@H](CO)[C@@H](O)[C@H](N)[C@@H]3O)[C@H](N)C[C@@H]2N)[C@H](N)C[C@H]1O`: the Potency result was “inactive”.

On to `CN(C)c1ccc(C(=O)NCCCCCCC(=O)NO)cc1`, for which the Potency result was “inactive”.

For `C=C[C@@H]1CN2CCC1C[C@H]2[C@H](O)c1ccnc2ccc(OC)cc12` (some centres undefined), the Potency entry was “inactive”.

Turning to `CC(=O)O[C@]1(C(C)=O)CC[C@H]2[C@@H]3C=C(C)C4=CC(=O)CC[C@]4(C)[C@@H]3CC[C@@]21C`, the Potency result was “inactive”.

`COc1cc(OC)c(NC(=O)Nc2cc(C)on2)cc1Cl`: the Potency result was “inactive”.

Regarding `CCn1c(=O)c2c(nc(C=Cc3ccc(OC)c(OC)c3)n2C)n(CC)c1=O`, the Potency result was “inactive”.

With `CC(C)(C)[C@H](NC(=O)c1ccc(N)c(Cl)c1)C(=O)N1CCC[C@@H]1C(=O)N[C@H](C#N)CC(=O)O`, the activity change, negative = inhibition is 6.17% [at 6.83 µM] (inactive).

With `O=C(NCc1ccccc1)[C@H](Cc1ccccc1)NC(=O)[C@@H]1O[C@@H]1C(=O)NCCc1ccc(O)cc1`, the Potency result was “inactive”.

As to `CC1(C)CC(O)CC(C)(C)N1[O]`, the Potency result is “inactive”.

Regarding `CC(C)NC[C@@H](C(=O)N1CCN(c2ncnc3c2[C@H](C)C[C@H]3O)CC1)c1ccc(Cl)cc1`, the Potency result was “inactive”.

Consider `C[C@@]12C(=O)OC(=O)[C@@]1(C)C1CCC2O1`, for which the Potency entry is “inactive”.

As to `COC1=C2C[C@@H](C)C[C@H](OC)[C@@H](O)[C@@H](C)C=C(C)[C@H](OC(N)=O)[C@@H](OC)C=CC=C(C)C(=O)NC(=CC1=O)C2=O`, the Potency result was “inactive”.

Consider `O=C1c2cccc(O)c2C(=O)c2c(O)cc(CO)cc21`, for which the Potency result was “inactive”.

In the case of `CN[C@H]1[C@@H](O)[C@@H]2O[C@@H]3O[C@H](C)CC(=O)[C@]3(O)O[C@@H]2[C@@H](NC)[C@H]1O`, the Potency result was “inactive”.

As to `C=CCNC1=C2C[C@@H](C)C[C@H](OC)[C@@H](O)[C@@H](C)C=C(C)[C@H](OC(N)=O)[C@@H](OC)C=CC=C(C)C(=O)NC(=CC1=O)C2=O`, the Potency entry is “inactive”.

Regarding `CN1CCCN(C(=O)c2cccc(-c3ccc(C=C4C(=O)Nc5ccc(Cl)cc54)o3)c2)CC1`, the Potency entry was “inactive”.

As to `CC[C@H]1OC(=O)[C@H](C)[C@@H](O[C@H]2C[C@@](C)(OC)[C@@H](O)[C@H](C)O2)[C@H](C)[C@@H](O[C@@H]2O[C@H](C)C[C@H](N(C)C)[C@@H]2O)[C@](C)(OC)C[C@@H](C)C(=O)[C@H](C)[C@@H](O)[C@]1(C)O`, the Potency result is “inactive”.

For the compound `CC1(C)[C@H](O[C@H]2O[C@H](C(=O)O)[C@@H](O)[C@H](O)[C@H]2O[C@@H]2O[C@H](C(=O)O)[C@@H](O)[C@H](O)[C@H]2O)CC[C@@]2(C)[C@H]1CC[C@]1(C)[C@H]2C(=O)C=C2[C@H]3C[C@@](C)(C(=O)O)CC[C@]3(C)CC[C@]21C`, the Potency entry was “inactive”.

`C[C@]12CC[C@@H]3c4ccc(O)cc4CC[C@H]3[C@H]1CC[C@H]2O`: the Potency result is “inactive”.

On to `Cc1onc(-c2ccccc2)c1C(=O)N[C@@H]1C(=O)N2[C@@H](C(=O)O)C(C)(C)S[C@@H]12`, for which the Potency result is “inactive”.

In the case of `CC(=O)NCC(=O)N1[C@H]2CC[C@H]1c1cc(Nc3ncc(C(F)(F)F)c(NC4CCC4)n3)ccc12`, the Potency result is “inactive”.

With `CC(C)(O)[C@H]1CC[C@@](C)([C@H]2[C@@H](O)C[C@@]3(C)[C@@H]4C[C@H](O[C@@H]5O[C@H](CO)[C@@H](O)[C@H](O)[C@@H]5O)[C@H]5C(C)(C)[C@@H](O[C@@H]6OC[C@@H](O)[C@H](O)[C@@H]6O)CC[C@@]56C[C@@]46CC[C@]23C)O1`, the Potency result was “inactive”.

On to `CCCCCCCCCCCC(CC1OC(=O)C1CCCCCC)OC(=O)C(CC(C)C)NC=O` (centres undefined), for which the Potency result was “inactive”.

Regarding `CC(C)(C)c1nc2c3cc[nH]c(=O)c3c3cc(F)ccc3c2[nH]1`, the Potency entry is “inactive”.

Regarding `CNC(=O)Nc1ccc(-c2nc(N3CC4CCC(C3)O4)c3cnn(C4CCC5(CC4)OCCO5)c3n2)cc1`, the Potency entry was “inactive”.

Regarding `CC(=O)C1=C(O)C=C2Oc3c(C(C)=O)c(O)c(C)c(O)c3C2(C)C1=O` (centres undefined), the Potency entry is “inactive”.

As for `COc1ccc([C@@H]2CNC(=O)C2)cc1OC1CCCC1`, the Potency result is “inactive”.

In the case of `CCOc1cc2ncc(C#N)c(Nc3ccc(OCc4ccccn4)c(Cl)c3)c2cc1NC(=O)C=CCN(C)C`, the Potency result was “inactive”.

Source of the values: PubChem BioAssay (NCATS).
